Screening data (PubChem)
Pyk2 oligo antag: Pyk2 (human) oligomerization antagonism; Q293 cells, Pyk2 FERM NanoBiT luminescence; hits give low values; Q14289; z-score (the deposit names both 25 µM and 10 µM); 99,000 tested, 0.83% active;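 active = Z-score of -3 or lower, scaled per plate to the spread of control and sample wells; inactive = z-score above -3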;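 note: negative z-score means lost luminescence so less FERM oligomerization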
CYP2C19 act: increases human CYP2C19 enzyme activity; recombinant CYP2C19, luciferin-H EGE luminescence; hits give high values; 0 = fully inhibited enzyme, 1 = untreated enzyme; activation factor at 5 µM; 96,000 tested, under 10 active;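 active = activation factor of at least 2 at 5 µM in the primary screen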;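 note: 0 = wells with 2.5 mM tranylcypromine and 1 = vehicle-only wells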
CYP2C9 act: increases human cytochrome P450 2C9 activity. P11712. recombinant CYP2C9, luciferin-H conversion, luminescence; hits give high values; factor 1 = untreated enzyme, 0 = blocked. activation factor at 5 µM. 96,000 tested, 1.4% active;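 active = activation factor of 2 or more for CYP2C9 at a 5 µM dose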;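 note: 0 = sulfaphenazole-blocked wells and 1 = vehicle-only wells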
Target sequence (P11712 whole entry, looked up): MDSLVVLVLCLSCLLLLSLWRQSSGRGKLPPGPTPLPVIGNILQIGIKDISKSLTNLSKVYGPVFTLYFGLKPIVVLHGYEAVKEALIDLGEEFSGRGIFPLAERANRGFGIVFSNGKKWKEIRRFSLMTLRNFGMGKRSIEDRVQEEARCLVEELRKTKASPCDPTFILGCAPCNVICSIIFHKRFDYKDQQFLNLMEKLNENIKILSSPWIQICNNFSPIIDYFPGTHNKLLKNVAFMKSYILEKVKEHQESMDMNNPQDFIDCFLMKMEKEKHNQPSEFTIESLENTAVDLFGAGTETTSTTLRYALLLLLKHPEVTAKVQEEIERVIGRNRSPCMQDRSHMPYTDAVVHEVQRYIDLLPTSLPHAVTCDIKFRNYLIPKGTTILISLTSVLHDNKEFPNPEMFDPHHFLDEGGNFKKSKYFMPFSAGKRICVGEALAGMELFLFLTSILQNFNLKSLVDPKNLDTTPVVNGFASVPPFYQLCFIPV
CYP2C9 inhib: inhibitors of human CYP2C9; inhibition, % at 5 µM; CYP2C9 Supersomes, luciferin-H conversion, luminescence; 96,000 tested, 20% active; P11712;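 active = blocking of liver enzyme CYP2C9 beyond about 50% at 5 µM, limit read from the data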
CYP2C19 inh: inhibitors of human CYP2C19. CYP2C19 Supersomes, luciferin-H EGE luminescence, 30 min. P33261. inhibition, % at 5 µM. 96,000 tested, 21% active;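 active = CYP2C19 inhibition above a set limit at 5 µM in the primary screen, cut at about 50% in these data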;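 note: plate controls were negative control wells for no effect and 2.5 mM tranylcypromine positive control for full effect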
An asterisk follows results filed as active; · = not tested or not shown. This is a sample that favours compounds with a hit; in the whole collection about 28% have one here.

SMILES | Pyk2 oligo antag | CYP2C19 act | CYP2C9 act | CYP2C9 inhib | CYP2C19 inh
Cc1n[nH]c(C)c1S(=O)(=O)N1CCOCC1 | -0.51 | 1.2 | 1.2 | -19 | -20
CC(C)c1nnc(NC(=O)CCC(=O)NCc2cccs2)s1 | 0.22 | 1.1 | 0.9 | 9 | -6
CCOC(=O)C1=C(C)NC(=O)NC1c1ccccc1Cl (stereo not drawn) | -1 | 1 | 0.7 | 32 | 5
CCC(C)NC(=O)CSC1=Nc2ccccc2C2=NC(CC(=O)NCc3ccccc3)C(=O)N12 (stereo not drawn) | 0.28 | · | · | · | ·
Fc1ccc(-c2n[nH]c(=S)n2CC2CCCO2)cc1 (stereo not drawn) | 0.11 | 0.8 | 0.8 | 22 | 22
CCc1nn(CC(=O)O)c(=O)c2ccccc12 | -1.2 | 1.1 | 1 | 4 | -7
Cc1c(C(=O)N2CCN(S(C)(=O)=O)CC2)oc2ccccc12 | 0.7 | 0.1 | 1 | 1 | 91*
COc1ccccc1CNC(=O)c1csc(Cc2ccc(Cl)cc2)n1 | -2.9 | 0.4 | 0.4 | 56* | 60*
Cc1nc2sc(C(c3cccc(F)c3)N3CCC(C)CC3)c(O)n2n1 (stereo not drawn) | -0.37 | 0.2 | 0.8 | 15 | 80*
COc1ccc(OC)c(/C=N/NC(=O)c2csc3ccccc23)c1 | -1.1 | 1 | 1 | -4 | -3
CCN(Cc1ccccc1)C(=O)CC1Oc2ccccc2NC1=O (stereo not drawn) | · | 0.1 | 1.7 | -67 | 88*
COC(=O)CN(c1ccc(F)cc1)S(=O)(=O)c1ccccc1 | -0.61 | 0.9 | 0.9 | 6 | 10
O=C(Nc1nc2ccccc2s1)C1CC(=O)N(c2ccc(F)cc2)C1 (stereo not drawn) | 0.44 | 0.9 | 0.7 | 32 | 8
O=C(Nc1ccc(Cl)cc1)N1CCN(c2ccc3nnc(-c4ccc(F)cc4)n3n2)CC1 | -0.9 | 0.6 | 0.4 | 56* | 40
CCOC(=O)N1CCC(N2C(=O)c3ccccc3C2Nc2cc(Cl)c(OC)cc2OC)CC1 (stereo not drawn) | · | 0.7 | 0.4 | 60* | 30
CCc1cc2ccc(C)cc2nc1SCC(=O)c1ccc(NC(C)=O)cc1 | -1.2 | 0.4 | 0.1 | 92* | 63*
Cc1nnc(SCC(=O)Nc2ccc(N3CCOCC3)cc2)o1 | 0.45 | 1.1 | 1.1 | -6 | -9
CC1Cc2ccccc2N1C(=O)CSc1nnc(-c2ccc(S(=O)(=O)N3CCCC3)cc2)o1 (stereo not drawn) | 0.38 | 0.3 | 0.1 | 88* | 66*
Cc1nc(OCC(=O)c2ccc(Cl)cc2)c(C#N)c2c1COC(C)(C)C2 | -0.72 | 0.5 | 0.8 | 18 | 52*
CCOC(=O)CC1ON(C)C(=O)N1c1ccc(Cl)cc1Cl (stereo not drawn) | -0.62 | 0 | 0.5 | 46 | 99*
Cc1cc(Oc2ccccc2)nc(SCC(=O)Nc2ccccc2)n1 | -0.66 | 0.7 | 0.8 | 16 | 29
COc1ccc2c(c1OC)C(=O)N1c3ccccc3C(=O)N(c3ccccc3)C21 (stereo not drawn) | -0.25 | 0.8 | 0.4 | 59* | 16
COc1cc(CC(C#N)(CO)c2nc3ccccc3[nH]2)ccc1OC(F)F (stereo not drawn) | 0.28 | · | · | · | ·
CC(=O)Nc1ccc(OCC(O)CN2CCN(c3ccc(C)c(Cl)c3)CC2)cc1 (stereo not drawn) | 0.44 | 0.3 | 0.3 | 73* | 68*
COc1ccc2c(c1)OC(O)(C(F)F)CC2=O (stereo not drawn) | -0.01 | 0.8 | 1 | -1 | 19
SMILES | Pyk2 oligo antag | CYP2C19 act | CYP2C9 act | CYP2C9 inhib | CYP2C19 inh
Cc1ccc(NS(=O)(=O)c2ccc3c(c2)c(=O)n(C)c(=O)n3C)cc1F | -0.24 | 0.1 | 0.1 | 92* | 94*
Cc1noc(/C=C/N(C)C)c1S(=O)(=O)N1CCCC(C(=O)NCc2ccc(F)cc2)C1 (stereo not drawn) | · | 0.5 | 0.3 | 73* | 46
COc1ccc(OC)c(N(CC(=O)N2CCc3ccccc3C2)S(C)(=O)=O)c1 | -0.38 | 0.8 | 1 | 4 | 24
CN(C)Cc1nc2ccccc2c(=O)n1Cc1nc(-c2cc3ccccc3o2)cs1 | -2.4 | 0.8 | 0.3 | 70* | 18
CCC(CC)C(=O)Nc1ccccc1NC(C)=O | 0.92 | 1 | 0.9 | 10 | 2
CC(C)Cn1c(=O)c(C(=O)NCc2ccccn2)c(O)c2ccccc21 | -2.5 | 0.8 | 0.8 | 17 | 17
CC1CCCCC12NC(=O)N(CC(=O)Nc1sc3c(c1C(N)=O)CCC3)C2=O (stereo not drawn) | 0.57 | 0.8 | 0.3 | 70* | 23
CSc1nc2ccc(S(=O)(=O)N3CCCCC3)cc2s1 | -2.1 | 0.6 | 0.8 | 17 | 41
CCOc1cc(S(=O)(=O)N2CCCCC2)ccc1Cl | -2 | 0.3 | 2.5* | -148 | 71*
CC(=O)OC(C(=O)NC1CCCCC1)c1cccc(C)c1 (stereo not drawn) | 0.96 | 0.5 | 1.2 | -24 | 47
CCCNS(=O)(=O)c1ccc(OCC(=O)Nc2ccc3c(c2)OCCO3)cc1 | -0.63 | 0.9 | 0.3 | 70* | 11
CCOC(=O)c1nnn(-c2nonc2N)c1-c1cccs1 | -0.27 | 0.3 | 1 | 4 | 68*
CC(C)(C)C(=O)C(Cc1ccccc1)n1cncn1 (stereo not drawn) | 0.11 | 0.7 | 0.4 | 56* | 31
CCn1cc(C(C)NC(=O)COc2ccc(Cl)cc2C)c(C)n1 (stereo not drawn) | 0.66 | 0.4 | 0.2 | 82* | 62*
CCCc1ccc(-c2c(C)sc(N)c2C#N)cc1 | -0.47 | 0.7 | 0.3 | 68* | 31
CC(C)c1ccc(OCC(O)CN2CCN(c3ccccc3)CC2)cc1 (stereo not drawn) | -1.4 | 0.7 | 0.9 | 12 | 35
CCOc1cc(N2CCOCC2)c(OCC)cc1NC(=O)CN1C(=O)NC2(CCc3ccccc32)C1=O (stereo not drawn) | 0.77 | 0.8 | 0.6 | 44 | 21
CCCCN1C(=O)C(NC(=O)CC(C)C)(C(F)(F)F)C2=C1CC(C)(C)CC2=O (stereo not drawn) | -0.45 | 1 | 1 | -3 | 1
O=C(Oc1cccc(N2C(=O)CCC2=O)c1)C1CC(=O)N(c2ccc(F)cc2)C1 (stereo not drawn) | 0.18 | 1.1 | 0.9 | 8 | -13
O=C(COC(=O)c1ccc2c(c1)OCCO2)NCCC1=CCCCC1 | 2.1 | 0.6 | 0.7 | 35 | 38
Cc1sc2ncnc(NCCCn3ccnc3)c2c1C | 0.26 | 0.1 | 0.1 | 90* | 92*
Cc1nccn1S(=O)(=O)c1ccc(Br)cc1Br | 1 | 0.3 | 0.9 | 10 | 66*
N#Cc1nc(COc2ccccc2F)oc1NCc1ccc(F)cc1 | · | 0.4 | 0.3 | 72* | 55*
CCCN1Cc2cccc(C(=O)N3CCN(c4cc(Cl)ccc4C)CC3)c2C1=O | · | 0.1 | 0 | 96* | 89*
COC(=O)C1=C(C)N(C)C(=O)NC1c1ccccc1 (stereo not drawn) | -0.98 | 0.9 | 0.9 | 13 | 6
Cc1ccc(C=NCc2ccncc2)c(O)c1 | -0.35 | 0.2 | 0.3 | 72* | 76*
